High-throughput results: PubChem, National Center for Advancing Translational Sciences (NCATS)
LDHA inh = blocks human lactate dehydrogenase A. 0.15% of 480,000 active. purified LDHA, NADH/diaphorase-resazurin fluorescence; stronger effect = lower value. activity change, % (values are at about 110 or 230 µM); in the data active means activity change below about -30%; inconclusive means mostly about -25% to -30%;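 further: plate controls were DMSO wells for no effect and wells without enzyme for full effect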
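LDH5 2 nM; NADH 0.06 mM, pyruvate 0.2 mM; 200 mM Tris pH 7.4, EDTA, Tween-20; 5 min RT. Detection: diaphorase 0.133 mg/mL + resazurin 37 µM, fluorescence ex540/em590 at 0 and 20 min; normalized to enzyme-free and DMSO wells.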
PKM2 activator = activators of human pyruvate kinase M2; P14618; purified PKM2, Kinase-Glo ATP luminescence, activation; response scale: 0% is enzyme alone, no compound; Potency, µM (doses to about 57.5 µM), for inactives: at the top dose activation, hits mostly activators; 0.34% of 260,000 active; AID 1631; further: potency means the concentration at half of the fitted maximal effect; nearly all actives have a fitted effect of over 55% in size
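hPK-M2, >95% pure; 0.1 mM ADP / 0.5 mM PEP final; imidazole pH7.2 buffer w/ 7 mM MgCl2, 50 mM KCl; 1 h RT; Kinase-Glo lum. Intermediate enzyme activity for dual inhibitor/activator qHTS.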
GLS inh = inhibitors of human glutaminase (GLS); GLS enzymatic activity, qHTS titration; O94925; 0.21% of 410,000 active; Potency, µM (titrated, usually from 45.5 µM), inactives show top-dose activity change, negative = inhibition, actives largely listed as inhibitors; AID 624170; further: potency means the concentration at half of the fitted maximal effect
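Enzyme dispensed in phosphate buffer (45 mM, pH 8.2, 0.02% Tween-20), compounds pinned in, then 1 mM L-glutamine solution and the glutamate oxidase–HRP–Amplex Red mix added; fluorescence read immediately and again after 30 min at room temperature.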
rTrxR1 inhibitor = blocks rat thioredoxin reductase 1. O89049. recombinant rTrxR1, NADPH fluorescence consumption, selenite substrate. Potency, µM (titrated, usually from 114 µM), without a hit: at the highest dose activity change, negative = inhibition, usual class: inhibitors. 1% of 390,000 active; further: potency means the concentration at half of the fitted maximal effect; nearly all actives have a fitted effect of over 65% in size
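Rat TrxR1 (90 nM in the dispensed reagent) was pre-reduced with 400 uM NADPH for 5 min at room temperature, then incubated with compound for 15 min. After 400 uM selenite was added, NADPH fluorescence (Ex 340/Em 450 nm) was followed for 8 min.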
IDH1 R132H inh = blocks human mutant IDH1 R132H enzyme. IDH1-R132H enzyme, NADPH consumption, diaphorase/resazurin fluorescence. 0.093% of 390,000 active. Potency, µM (highest dose often 76.6 µM), inactives show at the top dose activity change, negative = inhibition, hits mostly inhibitors. AID 602179; further: potency means the concentration at half of the fitted maximal effect; nearly all actives have a fitted effect of over 65% in size
Target sequence (O75874 whole entry R132H, stated change not applied): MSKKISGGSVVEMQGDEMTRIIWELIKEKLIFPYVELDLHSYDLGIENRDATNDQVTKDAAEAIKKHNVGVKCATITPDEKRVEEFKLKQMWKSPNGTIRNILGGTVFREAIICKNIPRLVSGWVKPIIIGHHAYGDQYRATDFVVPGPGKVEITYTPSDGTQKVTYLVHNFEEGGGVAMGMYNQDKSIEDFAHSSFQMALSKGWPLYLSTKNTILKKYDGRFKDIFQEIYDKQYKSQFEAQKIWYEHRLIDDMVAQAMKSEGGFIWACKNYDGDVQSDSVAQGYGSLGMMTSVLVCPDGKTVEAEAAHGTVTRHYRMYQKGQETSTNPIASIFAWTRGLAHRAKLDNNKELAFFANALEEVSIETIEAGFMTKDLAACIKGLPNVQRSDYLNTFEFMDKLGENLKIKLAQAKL
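IDH1-R132H (0.5 ug/mL dispensed) in pH 7.5 Tris buffer was preincubated 30 min with compound, then given a substrate mix of 0.016 mM NADPH and 2 mM alpha-KG for 80 min at room temperature; remaining NADPH was read by diaphorase/resazurin fluorescence.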
TrxR1 substrate = is turned over as a substrate by rat TrxR1. purified TrxR1 substrate turnover, NADPH consumption readout. O89049. Potency, µM (top dose mostly 114 µM), without a hit: at the top dose activity change, negative = substrate turnover. 0.01% of 390,000 active; further: potency means the concentration at half of the fitted maximal effect; nearly all actives have a fitted effect of over 50% in size
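Rat TrxR1, dispensed at 90 nM, was prereduced with 400 uM NADPH (final) for 5 min at ~22 deg C, then incubated with compound 15 min before 400 uM selenite. A first-read NADPH fluorescence drop versus no-compound background flagged substrates.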
The depositor's hits bear a star; ? = inconclusive; . = not tested or not shown; [ ] = remark or other dose. Compounds with a hit are over-represented: about 1.4% of the library has one in this group of screens. Unless noted, the call rests on the fitted dose curve; in most records, active means well fitted curve in the direction sought with a large enough effect; inconclusive means small, poorly fitted or top-dose-only effect, or another doubt; inactive means no such curve, though single readings can be large; an effect the other way counts as inactive or inconclusive. Unless noted, on the % scale 0 is the no-effect control and ±100 the full control effect.

SMILES | LDHA inh | PKM2 activator | GLS inh | rTrxR1 inhibitor | IDH1 R132H inh | TrxR1 substrate
CC(C)Cc1nc(N2CCOCC2)c(C#N)c2c1CCCC2 | -2 | . | . | . | . | .
O=[N+]([O-])c1ccc2c(c1)S(=O)(=O)C=C2 | . | . | . | 2.1µM* | . | 19%[57.1 µM]
COC(=O)c1ccc(NCc2c(O)ccc(O)c2Br)cc1Cl | 37 | . | ? | 32µM* | 0% | -9%
Cc1ccc(S(=O)(=O)/N=C2/NC(=O)/C(=C/c3cc([N+](=O)[O-])ccc3O)S2)cc1 | -51* | . | 17% | -23% | -8% | -21%
COc1ccc(N2C(=O)CC(Sc3ccccc3C(=O)O)C2=O)c([N+](=O)[O-])c1 (stereo not given) | 7 | 20µM* | 7% | 71µM* | -3% | 3%
C=C1[C@@H](O)[C@H](Cc2ccccc2)N(Cc2ccccc2Br)S1(=O)=O | -6 | . | 20% | 14µM* | -1%[38.3 µM] | -3%
O=C1CCCN1CCCNC(=S)Nc1ccc(Br)cc1Cl | -2 | 8% | -1% | 40µM* | 2% | 10%[0.0914 µM]
O=C1/C(=C/c2ccccn2)COc2ccccc21 | -1 | -4% | 8% | 22µM* | 3% | -14%[57.1 µM]
CCCCN(CCCC)C(=O)C1CC(=O)OC12CCOC(C)(C)C2 (stereo not given) | 9 | . | . | . | . | .
CCCc1cc(CN2CCOCC2)c(O)c(CN2CCOCC2)c1O | 15 | . | -1% | 1.6µM* | 3% | 2%[11.4 µM]
O=C(Nc1ccc(OC(F)F)cc1)c1nc(S(=O)(=O)Cc2ccccc2F)ncc1Cl | 10 | . | . | 3.5µM* | . | 1%
CC1=C/C(=C\c2ccc(Br)o2)C(=O)O1 | -1 | 19% | 11µM* | -21% | -1% | -1%
Cn1c(=O)oc2cc(S(=O)(=O)Nc3ccc(O)cc3)ccc21 | 2 | 8.9µM* | 0% | 11% | -2% | -1%
O=C(CCOc1ccccc1)N(Cc1cccnc1)c1nc2ccc(F)cc2s1 | -7 | . | -6% | 7.1µM* | -1% | 3%[57.1 µM]
COc1ccc(C(C(=O)NC2CCCCC2)N(C(=O)CCl)c2ccc(Cl)cc2)cc1 (stereo not given) | -9 | -2% | 3% | ? | 2% | -8%
O=C1CCCN1CCCNC(=S)Nc1ccc(Nc2ccccc2)cc1 | -5 | -7% | 18µM* | ? | 4% | 4%
Clc1ccc(C2=Nn3c(nnc3-c3cc(-c4ccccc4)n[nH]3)SC2)cc1 | -11 | -11% | 6% | 7% | -9% | 8%
Cc1nc(SCC(=O)N(C)Cc2ccco2)c2c(C)c(C)sc2n1 | 6 | 16% | 3% | 22µM* | -1% | -7%
CSc1nnc(NC(=O)c2nc(S(=O)(=O)Cc3ccccc3F)ncc2Cl)s1 | 2 | -4%[0.46 µM] | 21% | 40µM* | 1% | -2%
CO/N=C(/C(=O)N[C@@H]1C(=O)N2C(C(=O)O)=C(CSc3cnns3)CS[C@H]12)c1csc(N)n1 | . | . | 32µM* | . | . | .
COc1ccc(CN2CCN(C(=O)c3cc(OC)c(OC)c(OC)c3)CC2)cc1OC | -19 | -3% | 3% | 13% | 4% | -3%
Cc1cccc(C)c1NS(=O)(=O)c1ccc(OCCNS(C)(=O)=O)cc1 | -7 | 1% | 5% | 2%[57.1 µM] | -1% | 0%[57.1 µM]
COc1ccc(-n2c(-c3cccc(C)c3[N+](=O)[O-])n[nH]c2=S)cc1 | 2 | 11µM* | ? | -15% | 2% | 3%
CCCCn1c(N)c(Sc2ccc(C)cc2)c(=O)[nH]c1=O | -4 | 16µM* | -3% | 0% | 0% | -1%
O=C(Nc1nc2n(n1)C(c1ccccc1)C=C(c1ccccc1)N2)c1ccccc1 (stereo not given) | -6 | . | -7% | 56µM* | -15% | 10%
CN1C(=O)C(NC(=O)C(=O)NCCc2c[nH]c3ccc(Cl)cc23)c2ccccc21 (stereo not given) | 5 | . | . | . | . | .
Nc1ccc(OC2CCCC2)c(Cl)c1 | 7 | . | . | . | . | .
NC(=O)Cc1ccc(Nc2nnc(-c3ccc(O)cc3)c3ccccc23)cc1 | 1 | 13% | 11µM* | -7% | 8% | -1%
COc1ccc(CCn2c(=N)c(S(=O)(=O)c3ccccc3)cc3c(=O)n4ccccc4nc32)cc1 | -7 | -1%[0.46 µM] | -1% | 19% | 3% | -1%
